The source of these data is PubChem BioAssay (NCI).

This is part of a sample that, as a whole, favours compounds with a hit. Of some 83,000 tested, about 20% had one in any assay.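 How to read the values: 0–100, growth inhibition (40 = 60% inhibited); 0, no net growth; -100 to 0, cell death (-40 = 40% of starting cells died; -100 = all dead).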 A number with no mark means an inactive call. The source made the active and inactive calls. The calls were made as follows: active = growth percent below 10; inactive = the rest.

Among the test systems are NCI-H23 lung; NCI-H226 lung; NCI-H322M lung; HOP-62 NSCLC; NCI-H460 lung; NCI-H522 lung; A549/ATCC NSCLC; 786-0 renal; COLO 205 colon; DU-145 prostate; K-562 leukemia; MALME-3M melanoma; MDA-MB-231 breast; SF-268 CNS; SF-295 CNS; SF-539 CNS; UACC-257 melanoma; M14 melanoma; RXF 393 renal.
Holding throughout (experiment): NCI-60 one-dose screen, 48 h (100 = growth as untreated, 0 = no growth, -100 = all killed)
Holding throughout (conditions): 10 µM unless noted

With `Cc1ccc(-c2c(Br)c(OC(=O)CO[C@@H]3C[C@H](C)CC[C@H]3C(C)C)c(-c3ccc(C)cc3C)c(Br)c2OC(=O)CO[C@H]2C[C@@H](C)CC[C@@H]2C(C)C)c(C)c1`, the growth was 98.6% with NCI-H23 lung; 56.2% with NCI-H226 lung; 103% in the assay on NCI-H322M lung; 94.5% in the assay on HOP-62 NSCLC; 105% in the assay with NCI-H460 lung; 79.4% in the assay with NCI-H522 lung. The growth in the assay with A549/ATCC NSCLC was 88.9%; in the assay on 786-0 renal, 96.8%; in the assay on COLO 205 colon, 95.3%; in the assay with DU-145 prostate, 106%; with K-562 leukemia it was 110%; in the assay with MALME-3M melanoma, 106%. In addition, the growth in the assay on MDA-MB-231 breast is 96.1%; in the assay on SF-268 CNS it was 100%; in the assay with SF-295 CNS, 96.2%; in the assay with SF-539 CNS, 101%; in the assay with UACC-257 melanoma, 98.8%; in the assay with M14 melanoma it was 91.5%.
Take `O=C1CCC(NC(=S)Nc2ccccc2)N1` (configuration not stated): the growth with NCI-H23 lung was 91.2%; with NCI-H226 lung, 103%; in the assay with NCI-H322M lung, 99.5%; with HOP-62 NSCLC, 109%; with NCI-H460 lung, 115%; with NCI-H522 lung, 92.8%. For the same compound, the growth in the assay on A549/ATCC NSCLC is 101%; in the assay with 786-0 renal it was 105%; in the assay with COLO 205 colon it was 120%; with DU-145 prostate, 112%; with K-562 leukemia, 97.5%; in the assay on MALME-3M melanoma, 99.6%. Further, the growth with MDA-MB-231 breast was 109%; with RXF 393 renal, 117%; in the assay with SF-268 CNS, 104%; in the assay on SF-295 CNS it was 110%; in the assay with SF-539 CNS, 105%; in the assay with UACC-257 melanoma, 104%. The growth with M14 melanoma was 110%.
On to `CCN(CC)CCCC(C)Nc1c2c(nc3ccc(OC)cc13)CCCC2` (configuration not stated), for which the growth in the assay with NCI-H23 lung was 87.7%; with NCI-H226 lung, 97.3%; in the assay with NCI-H322M lung, 90.6%; with HOP-62 NSCLC, 87.6%; with NCI-H460 lung, 92.7%; with NCI-H522 lung, 112%. In addition, the growth with A549/ATCC NSCLC was 108%; in the assay with 786-0 renal, 90.2%; in the assay with COLO 205 colon it was 100%; in the assay on DU-145 prostate it was 111%; in the assay with K-562 leukemia, 79.9%; in the assay with MALME-3M melanoma, 118%. Also, the growth with MDA-MB-231 breast is 79.8%; in the assay with SF-268 CNS, 86.2%; with SF-295 CNS, 78%; with SF-539 CNS it was 89.8%; in the assay on UACC-257 melanoma, 112%; in the assay with M14 melanoma, 100%.
On to `COc1ccc(/C=C\c2nc3ccccc3s2)cc1OP(=O)(O)O`, for which the growth with NCI-H23 lung is 43.4%; with NCI-H226 lung it was 66.3%; with NCI-H322M lung, 59.8%; in the assay on HOP-62 NSCLC, 49.3%; in the assay on NCI-H460 lung, 20.7%; with NCI-H522 lung, 12.5%. Further, the growth in the assay with A549/ATCC NSCLC is 42.3%; in the assay on 786-0 renal, 64.7%; with COLO 205 colon it was 112%; with DU-145 prostate, 29.1%; in the assay on K-562 leukemia it was 10.4%; in the assay with MALME-3M melanoma, 71.3%. Moreover, the growth is 49.2% in the assay with MDA-MB-231 breast; 2.73% (active) in the assay on RXF 393 renal; 60.2% in the assay with SF-268 CNS; 40.8% with SF-295 CNS; -10.2% (active) in the assay with SF-539 CNS; 83.1% with UACC-257 melanoma. The growth with M14 melanoma is 25.5%.
In the case of `CCN1C(=O)N(CC)C2C1NN=c1s/c(=C3\C(=O)Nc4ccccc43)c(=O)n12` (configuration not stated), the growth was 37.3% in the assay with NCI-H23 lung; 93.2% in the assay on NCI-H226 lung; 43.5% with NCI-H322M lung; 5.9% (active) in the assay with HOP-62 NSCLC; 9.09% (active) with NCI-H460 lung; 2.21% (active) in the assay with NCI-H522 lung. The growth in the assay with A549/ATCC NSCLC is 28.8%; in the assay on 786-0 renal, 27.7%; with COLO 205 colon, -25.1% (active); with DU-145 prostate, 14.9%; in the assay with K-562 leukemia it was 2.13% (active); in the assay on MALME-3M melanoma it was 19%. For the same compound, the growth in the assay on MDA-MB-231 breast was 25%; with SF-268 CNS, 67.1%; in the assay on SF-295 CNS, 8.72% (active); in the assay with SF-539 CNS, -34.1% (active); with UACC-257 melanoma, 80.4%; in the assay on M14 melanoma, 20.1%.
Turning to `CS(=O)(=O)OCCN(CCOS(C)(=O)=O)c1ccc(/C=N/Nc2ccc([N+](=O)[O-])cc2[N+](=O)[O-])cc1`, the growth with NCI-H23 lung is 73.6%; in the assay with NCI-H226 lung it was 81.4%; with NCI-H322M lung, 94.5%; in the assay with HOP-62 NSCLC, 92.8%; in the assay with NCI-H460 lung it was 37.5%; in the assay with NCI-H522 lung it was 91.5%. In addition, the growth was 80.8% in the assay with A549/ATCC NSCLC; 101% in the assay on 786-0 renal; 90% in the assay with COLO 205 colon; 99.7% in the assay with DU-145 prostate; 102% in the assay with K-562 leukemia; 86.8% with MALME-3M melanoma. In addition, the growth in the assay on MDA-MB-231 breast is 71.6%; in the assay with RXF 393 renal it was 102%; in the assay with SF-268 CNS it was 94.1%; with SF-295 CNS it was 79.2%; with SF-539 CNS, 80.5%; with UACC-257 melanoma, 96.9%. Besides, the growth in the assay with M14 melanoma was 99.3%.
Regarding `COc1cccc2c1C(=O)c1c(O)c3c(c(O)c1C2=O)C[C@@](O)(C(=O)CO)C[C@@H]3O[C@H]1C[C@H](N)[C@@H](O)[C@H](C)O1`, the growth is -25% (active) with NCI-H23 lung; -41.8% (active) in the assay on NCI-H226 lung; 13.6% with NCI-H322M lung; -18% (active) in the assay with HOP-62 NSCLC; 1.64% (active) in the assay on NCI-H460 lung; -22.5% (active) with A549/ATCC NSCLC. The growth in the assay on 786-0 renal is 12.1%; with COLO 205 colon it was -86.6% (active); in the assay with DU-145 prostate it was -26.8% (active); with K-562 leukemia it was 1.44% (active); in the assay with MALME-3M melanoma, -50.7% (active); in the assay on MDA-MB-231 breast, 1.94% (active). Besides, the growth is -15.4% (active) in the assay with SF-268 CNS; -16.1% (active) in the assay on SF-295 CNS; -23.9% (active) in the assay with SF-539 CNS; -49.3% (active) with UACC-257 melanoma; -47.4% (active) with M14 melanoma.
On to `COc1ccc(C(=O)c2cc(C)c(OC)c(C)c2)c(OC)c1N(C(=O)C(Cl)Cl)C(=O)C(Cl)Cl`, for which the growth with NCI-H23 lung is 21.9%; in the assay with NCI-H226 lung, 15.9%; in the assay on NCI-H322M lung, 41.5%; in the assay with HOP-62 NSCLC, 17.7%; in the assay on NCI-H460 lung it was 2% (active); with NCI-H522 lung, 11%. Further, the growth in the assay on A549/ATCC NSCLC is 13.6%; in the assay with 786-0 renal, 14.1%; in the assay with COLO 205 colon it was -34.6% (active); with DU-145 prostate, 1.52% (active); in the assay with K-562 leukemia, 8.2% (active); with MALME-3M melanoma, 58.2%. Further, the growth was 13.2% with MDA-MB-231 breast; 41.2% in the assay with RXF 393 renal; 30.6% in the assay on SF-268 CNS; 7.31% (active) in the assay on SF-295 CNS; -16% (active) with SF-539 CNS; 48.3% with UACC-257 melanoma. Further, the growth with M14 melanoma was -14.8% (active).
